Screening results (PubChem)
SRC3 inh – inhibitors of human steroid receptor coactivator 3 (SRC3); Q9Y6Q9; HEK293 GAL4-SRC3 luciferase reporter, luminescence; inhibition, % at 3.6 µM; 360,000 tested, 0.17% active; AID 588352;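 active = inhibition above a per-campaign cutoff, the mean of all compounds plus 3 SD, cut at about 60% in these data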;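 note: 0% = DMSO-treated cells and 100% = gossypol-treated cells at 36 µM; higher means less SRC3-driven luciferase light from the GAL4 reporter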
Gli-Sufu block – antagonists of Gli-Sufu signaling | Sufu-KO-LIGHT fibroblasts, Gli luciferase reporter luminescence | inhibition, % at 5 µM | 340,000 tested, 0.74% active | AID 588413;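 active = inhibition above about 55%, limit read from the data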;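 note: 0% = DMSO-treated cells and 100% = wells with medium but no cells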
NR5A2 inv ag – inverse agonists of human LRH-1 (NR5A2); AID 602396; HEK293T StAR-luciferase reporter, LRH-1 transfected, 24 h; O00482; inhibition, % at 3.6 µM; 360,000 tested, 0.13% active;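 active = inhibition above the mean inhibition of all tested compounds plus 3 SD, cut at about 73% in these data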;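 note: 0% = DMSO wells and 100% = reporter-only cells lacking LRH-1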
SRC1 inh – human NCOA1 inhibition; Q15788; HEK293 GAL4-SRC1 luciferase reporter, luminescence; inhibition, % at 3.6 µM; 360,000 tested, 0.12% active;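 active = inhibition above the campaign mean plus 3 SD, with each screening campaign given its own cutoff, cut at about 60% in these data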;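 note: 0% = DMSO treated cells and 100% = gossypol at 36 µM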
NR2F2 inh – NR2F2 (human) inhibition, primary screen. 370,000 tested, 0.7% active. HEK293T NGFI-A luciferase reporter, luminescence. AID 686940. inhibition, % at 8.6 µM. P24468;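 active = inhibition above a per-plate cutoff, mean inhibition of test wells between control levels plus 3 SD, cut at about 38% in these data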;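 note: cells cotransfected with COUP-TFII expression vector driving the NGFI-A reporter; 0% = median of COUP-TF2 test wells and 100% = reporter-only cells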
NCOA2 inhibitor – inhibits human steroid receptor coactivator 2; inhibition, % at 9 µM; HEK293 GAL4-SRC2 luciferase reporter, luminescence; 370,000 tested, 0.17% active;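 active = inhibition above the mean inhibition of all tested compounds plus 3 SD, set per campaign, cut at about 52% in these data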;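 note: 0% = DMSO treated cells and 100% = cells given Gossypol at 36 µM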
Gal4-VP16 ctr – counter-screen for COUP-TFII antagonists: inhibitors of VP16 | HEK293 Gal4-VP16 luciferase reporter, luminescence | AID 687007 | inhibition, % at 8.5 µM | 2,500 tested, 25% active | shares compounds with NR2F2 inh; in the data active = inhibition above about 13%
COUP-TFII conf – COUP-TFII (NR2F2) inhibition, confirmation assay. shares compounds with NR2F2 inh. HEK293 NGFI-A luciferase reporter, luminescence. inhibition, % at 8.5 µM. 2,500 tested, 45% active. AID 687008;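 active = mean inhibition over three repeats above a set limit taken from the earlier primary screen, cut at about 38% in these data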;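 note: 100% = cells given the luciferase reporter alone without the COUP-TF2 vector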
* = called active by the depositor; nt = no result shown. This is a sample that favours compounds with a hit; in the whole collection about 1.3% have one here.

SMILES | SRC3 inh | Gli-Sufu block | NR5A2 inv ag | SRC1 inh | NR2F2 inh | NCOA2 inhibitor | Gal4-VP16 ctr | COUP-TFII conf
Cc1ccc(S(=O)(=O)NCCCc2ccc3c(c2)[C@]2(CCC[C@@H](OCc4ccccc4)[C@@H]2NC(=O)CCc2ccccc2)C(=O)N3Cc2ccccc2)cc1 | nt | nt | nt | nt | 5 | 1 | nt | nt
O=C(CCl)N=c1sccn1Cc1ccccc1Cl | 10 | 3 | 39 | 5 | -4 | 32 | nt | nt
Cc1cccc(NC(=O)[C@H]2CC(=O)O[C@@H]2c2ccccc2)c1C | nt | nt | nt | nt | -13 | 2 | nt | nt
Cc1ccc(C2(c3ccc(C)cc3)CC2C(=O)Nc2ccc([N+](=O)[O-])cc2O)cc1 (stereo not drawn) | 56 | 22 | 22 | 21 | 67* | 0 | 1 | 23
Oc1ccc(CN2CCN(c3ccccc3)CC2)c2cccnc12 | 12 | 12 | 11 | -1 | nt | nt | nt | nt
CC(C)Nc1ncnc2c1ncn2[C@H]1CN(Cc2ccc(-c3ccccc3)cc2)C[C@@H](CO)O1 | -3 | nt | 24 | 18 | 49* | 24 | 3 | 18
O=C(CSc1nnc(-c2cccnc2)n1C1CCCCC1)NC1CCCCCC1 | nt | nt | nt | nt | -12 | -12 | nt | nt
CC(C)(C)NC(=O)CSc1nc2ccc(NC(=O)CSc3nnnn3Cc3ccccc3)cc2s1 | 38 | 40 | 38 | 33 | 67* | 11 | 2 | 51*
COc1ccc(C(=O)OCCN2CCN(C3CN(Cc4cn(Cc5ccccc5C(F)(F)F)nn4)S(=O)(=O)C3)CC2)cc1OC (stereo not drawn) | nt | nt | nt | nt | 48* | 14 | 0 | 17
COc1ccccc1N1CCN(S(=O)(=O)c2ccc3c(c2)n(C)c(=O)c(=O)n3C)CC1 | nt | nt | nt | nt | 3 | 4 | nt | nt
Cn1c(=O)oc2cc(S(=O)(=O)N3CCN(c4cccc(C(F)(F)F)c4)CC3)ccc21 | nt | nt | nt | nt | 5 | 10 | nt | nt
Cc1ccc(C(=O)Nc2ncc([N+](=O)[O-])s2)cc1 | 4 | 60* | -28 | 3 | 63* | 62* | -16 | 6
CN(Cc1cccc(F)c1)C(=O)c1cccc(S(=O)(=O)N2CCN(Cc3ccccc3)CC2)c1 | 0 | 7 | -8 | -24 | -14 | 9 | nt | nt
COc1cc2c(cc1OC)C(c1c(Cl)cccc1Cl)=NCC2 | -50 | nt | -3 | -32 | 72* | 22 | 12 | 58*
Cc1cccc(Nc2nc(-c3c(C)nc4ccccn34)cs2)c1 | 37 | 49 | 18 | 11 | 53* | 8 | -6 | 44*
O=C(Nc1ccc(Cl)cc1)c1ccc(CN2CCc3ccccc3C2)cc1 | -23 | -5 | 10 | -21 | 41* | -16 | -109 | 12
Cc1ccc[n+](Cc2ccc([N+](=O)[O-])cc2)c1 | 0 | -1 | 5 | -5 | 7 | -24 | nt | nt
Cc1ccccc1-n1ncc2c(SCC(=O)NC3CCCC3)ncnc21 | 22 | 22 | 29 | 3 | 46* | 27 | -6 | 24
CCCn1c(C)cc(C(=O)CN2C(=O)c3ccccc3S2(=O)=O)c1C | 73* | nt | 81* | 75* | 85* | 82* | 77* | 91*
Fc1ccccc1-c1n[nH]c(=S)n1N=Cc1ccc(-c2ccccc2)cc1 | nt | nt | nt | nt | -17 | 0 | nt | nt
CN(c1ccccc1)S(=O)(=O)c1cccc(NC(=O)CN2CCCc3ccccc32)c1 | 7 | 18 | 14 | -6 | 39* | 25 | 8 | 11
COc1cc(F)ccc1CN1CCC(C(=O)Nc2ccc(Oc3ccccc3)nc2)CC1 | 29 | -7 | 19 | 18 | 40* | 16 | 3 | 21
O=C(c1ccccc1)c1ccc(Cn2cc(CCCO)nn2)cc1 | 3 | 24 | 20 | 6 | 37* | 2 | 6 | 13
C/C=C/C(=O)N1CCc2cc(S(=O)(=O)N(C)Cc3ccco3)ccc21 | nt | nt | nt | nt | -18 | -2 | nt | nt
CN1/C(=C\C(=O)C[n+]2ccc3ccccc3c2)C(C)(C)c2ccccc21 | 51 | 34 | 61 | 16 | 79* | 4 | 17* | 52*
CC1=C/C(=N\NC(=S)Nc2cccnc2)CC(C)(C)C1 | -48 | 8 | -19 | -37 | 39* | 3 | -16 | 3
